Source: PubChem BioAssay
The list is not random: actives were taken first. Their share in the collection is about 4.2%.
RecA splice inh – inhibitors of M. tuberculosis RecA intein splicing; P9WHJ3; cell-free RecA intein splicing, fluorescence; inhibition, % (concentration not given with the values); 290,000 compounds, 0.75% hits; AID 2221; in the data active = inhibition above about 30%
CCHF vOTU inh-1 – blocks the CCHF virus ovarian tumor domain protease; 370,000 compounds, 0.55% hits; AID 651958; inhibition, % at 11.5 µM; CCHFV vOTU protease, Pep-AMC fluorescence
GDH-TPI inh – counter-screen for M. tuberculosis FBA inhibitors: GDH-TPI coupled enzymes; inhibition, % at 4.8 µM; 360,000 compounds, 1.2% hits; GDH-TPI coupled enzyme counterscreen, NADH absorbance
Mtb FBA inh – inhibits M. tuberculosis FBA enzyme; 360,000 compounds, 2.3% hits; purified M. tuberculosis FBA, fluorescence read-out; inhibition, % at 1 µM; in the data active = inhibition above about 27%
Target sequence (P9WQA3 whole entry, looked up): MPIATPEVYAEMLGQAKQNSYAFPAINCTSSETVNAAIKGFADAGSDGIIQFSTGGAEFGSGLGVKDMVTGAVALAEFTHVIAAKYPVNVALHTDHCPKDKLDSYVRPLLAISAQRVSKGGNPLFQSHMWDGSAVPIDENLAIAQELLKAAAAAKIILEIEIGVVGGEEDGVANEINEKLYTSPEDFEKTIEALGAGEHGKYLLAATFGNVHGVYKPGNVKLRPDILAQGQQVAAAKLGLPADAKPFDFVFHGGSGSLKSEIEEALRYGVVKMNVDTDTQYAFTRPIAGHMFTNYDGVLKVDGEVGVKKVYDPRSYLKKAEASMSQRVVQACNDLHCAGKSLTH
CCHF vOTU inh-2 – CCHFV vOTU protease inhibition, confirmation. inhibition, % at 11.5 µM. shares compounds with CCHF vOTU inh-1. Recombinant CCHFV vOTU, Pep-AMC fluorescence. AID 686976. 1,900 compounds, 17% hits
Of the large screens only hits and unclear results are named; the others gave an inactive call (follow-up assays come after a bar, where shown). Rule as the data show it, unless noted: active = inhibition above about 30%; inactive = the rest.

Cc1ccc(S(=O)(=O)N2[C@@H](c3ccc(Cl)cc3)C(C(=O)O)=CC[C@H]2c2ccc(Cl)c(Cl)c2)cc1	CCHF vOTU inh-1 32.8 (no result: RecA splice inh) | CCHF vOTU inh-2 inactive
CCCc1cc(-c2ccc(O)c(OCC)c2)c(C#N)c(N)n1	CCHF vOTU inh-1 38.8 (no result: RecA splice inh) | CCHF vOTU inh-2 inactive
CC(NC(=O)CNC(=O)c1sc2ccccc2c1Cl)c1cccnc1 (stereo not given)	none (no result: RecA splice inh)
Cc1ccsc1/C=N\Nc1cn[nH]c(=O)c1Cl	CCHF vOTU inh-1 30 | CCHF vOTU inh-2 inactive
Cc1cc(S(=O)(=O)Nc2ccc(C(=O)NC3CC3)cc2)ccc1F	none (no result: RecA splice inh)
O=C(Nc1ccc(F)cc1)OCc1cn(Cc2cccc(F)c2F)nn1	none (no result: RecA splice inh, GDH-TPI inh, Mtb FBA inh)
COc1ccc(C(O)c2nc(-c3ccoc3)cs2)cc1 (stereo not given)	CCHF vOTU inh-1 30 (no result: RecA splice inh) | CCHF vOTU inh-2 inactive
Cc1cccc(C(=O)N2CCCC(N3CCN(Cc4ccc5c(c4)OCO5)CC3)C2)n1 (stereo not given)	none
COC(=O)/C=C1/S/C(=N/N=C/c2ccco2)NC1=O	none (no result: RecA splice inh)
COc1cc(C(=O)Nc2cccc(-c3nc4ccccc4o3)c2C)cc(OC)c1OC	none
CCOc1cc(N2CCOCC2)c(OCC)cc1NC(C)C(=O)N1CCN(CC)CC1 (stereo not given)	CCHF vOTU inh-1 31.2 | CCHF vOTU inh-2 inactive
CCn1c(N)c(C(=O)NC)sc1=S	none
Cc1cc(C)c2cc(C(=O)N3CCc4ccccc4C3)[nH]c2c1	none
COc1nnc(-c2ccc(N3CCOCC3)c(NC(=O)C3CCCCC3)c2)c2ccccc12	none
COc1ccc(NC(=O)Cn2nc(C(F)(F)F)c3c2CCCC3)c(OC)c1	CCHF vOTU inh-1 30.5 | CCHF vOTU inh-2 inactive
COC(=O)C1=C(C)N(Cc2cccc(C(F)(F)F)c2)C(=NCc2ccc(C(F)(F)F)cc2)NC1c1ccc(C(F)(F)F)cc1 (stereo not given)	CCHF vOTU inh-1 40 (no result: RecA splice inh, GDH-TPI inh, Mtb FBA inh) | CCHF vOTU inh-2 inactive
CCOc1cccc(CNc2ccc(O)cc2)c1OCc1ccc(Cl)cc1Cl	CCHF vOTU inh-1 49 | CCHF vOTU inh-2 inactive
CC(=O)N[C@@H](C)c1nc2ccccc2n1CCCN1CCN(c2nc(-c3ccc(C)cc3)cs2)CC1	none
Cc1ccc(NC(=O)C2CC(=O)N/C(=N/NC(=O)c3ccc(C)cc3)S2)cc1 (stereo not given)	none
CNC(=O)c1cc(C(=O)c2ccc(Cl)cc2)c[nH]1	none
O=C(c1ccco1)[C@@H]1[C@@H]2C(=O)N(c3ccc(Br)cc3)C(=O)[C@@H]2C2c3ccccc3C=CN21 (stereo not given in full)	CCHF vOTU inh-1 93 (no result: RecA splice inh) | CCHF vOTU inh-2 84
COc1cccc(OCc2cc(C(=O)N3CCN(C)C(c4ccccc4)C3)no2)c1 (stereo not given)	none (no result: CCHF vOTU inh-1)
COC1=CC(=O)c2nc(Cl)ccc2C1=O	CCHF vOTU inh-1 113.3 (no result: RecA splice inh, GDH-TPI inh) | CCHF vOTU inh-2 100.1
Cc1ccc(S(=O)(=O)N(Cc2cc3cc4c(cc3[nH]c2=O)OCCO4)CC2CCCO2)cc1 (stereo not given)	CCHF vOTU inh-1 38 | CCHF vOTU inh-2 inactive
O=C(c1ccccc1NS(=O)(=O)c1ccccc1)N1CCCCCC1	none
Cc1ccc(/C=N/n2c(-c3cccnc3)n[nH]c2=S)s1	CCHF vOTU inh-1 34 | CCHF vOTU inh-2 inactive
COC(=O)CCCC1=CC2=C(c3ccccc3)C(=O)C(C)(OC(=O)C3CCCC3)C(=O)C2=CN1Cc1ccco1 (stereo not given)	none
N#CC1(NC(=O)CSc2nnc(Nc3ccccc3F)s2)CCCC1	none (no result: RecA splice inh)
Cc1nc2c(o1)C(=O)c1ccccc1C2=Nc1ccccc1	CCHF vOTU inh-1 41.5 (no result: RecA splice inh) | CCHF vOTU inh-2 53.1
O=C(Nc1ccccc1)c1cc(C2CCCCN2C(=O)CCc2ccccc2)on1 (stereo not given)	none (no result: RecA splice inh)
COc1ccccc1/C=C1\SC(=S)N(CCC(=O)Nc2ccc(C(=O)O)c(O)c2)C1=O	CCHF vOTU inh-1 34.5 | CCHF vOTU inh-2 inactive
COc1ccc(NS(=O)(=O)c2ccc3c(c2)[C@H]2C=CC[C@H]2[C@@H](c2ccc(C(=O)O)cc2)N3)cc1	CCHF vOTU inh-1 38.5 | CCHF vOTU inh-2 inactive
Cc1ccc(-c2nc3c(=O)n(-c4ccccc4)c4c(c(=O)n(C)c(=O)n4C)c3o2)cc1	none
COC1=CC(=O)c2c(ccc3ncnc(N)c23)C1=O	CCHF vOTU inh-1 110.0 (no result: RecA splice inh) | CCHF vOTU inh-2 108.3
CC1CCCC(C)N1CCNC(=O)CCc1nnc2n(Cc3ccccc3)c(=O)c3ccccc3n12 (stereo not given)	none
Cc1ccc(NC(=S)N/N=C/c2c(C)[nH]c3ccccc23)cc1	none
O=C(O)c1cc(O)c2c(c1)[C@@H]([C@H]1c3cc(C(=O)O)cc(O)c3C(=O)c3c(O[C@@H]4O[C@H](CO)[C@@H](O)[C@H](O)[C@H]4O)cccc31)c1cccc(OC3O[C@H](CO)[C@@H](O)[C@H](O)[C@H]3O)c1C2=O (stereo not given in full)	CCHF vOTU inh-1 73 | CCHF vOTU inh-2 33
